Measured values as given in PubChem BioAssay (NCATS).
Results filed as inconclusive are left out. A call without a number means that no potency is given here. Calls of active or inactive are those of the source. Calls come from the whole dose curve.

Experiment: Cytotoxicity counterscreen for inhibitors of SARS-CoV-2 cell entry (AID 1645845); note: nearly all actives have a fitted effect of over 50% in size
Conditions: cell viability (SARS-CoV-2 entry assay cells); series mostly up to 57.1 µM
In short: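 HEK293-ACE2 cells (Expi293F stably expressing human ACE2) seeded overnight, then compound for 1 h plus 48 h at 37C. Viability as ATP content by luminescence; normalized to wells with cells and media-only wells.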
Potency is the fitted concentration of half-maximal effect.

Compound | Potency
CC(C)NCCCn1c(Sc2cc(Cl)cc(Cl)c2)nc2c(N)ncnc21 | inactive
COc1cc2ncnc(Nc3ccc(O)c(Br)c3)c2cc1OC | inactive
COc1cc(N2CCN(C)CC2)ccc1Nc1ncc2c(n1)N(C)c1ccccc1C(=O)N2 | inactive
C=C1C(=O)O[C@@H]2[C@H]3C(C)=CC[C@@]34O[C@@]4(C)CC[C@@H]12 | inactive
Nc1cc(C(F)(F)F)c(-c2nc(N3CCOCC3)nc(N3CCOCC3)n2)cn1 | 10 µM (active)
CCc1ccc2nc(Nc3cc(Cc4ccccc4)nc(NC4CCC(O)CC4)n3)sc2c1 (centres undefined) | inactive
Nc1nccc(-c2c(-c3ccc(F)cc3)ncn2C2CCN(Cc3ccon3)CC2)n1 | inactive
Cn1nccc1Nc1nccc(-c2cc3c(s2)C(C)(C)N(CCN2CCOCC2)C3=O)n1 | inactive
C[C@@H]1COCCN1c1cc(=O)n2c(n1)N(Cc1cncc(Cl)c1)[C@H](C(F)(F)F)CC2 | inactive
Cc1cc(I)ccc1Nc1c(C(=O)NOCC2CC2)cc(F)c(F)c1F | 17.8 µM (active)
CCCCCCCCCCCCCCCCOCCCOP(=O)(O)COC(CO)Cn1ccc(N)nc1=O (centres undefined) | inactive
COc1cc(=C2C=c3ccccc3=N2)[nH]/c1=C/c1[nH]c(C)cc1C | 10 µM (active)
O=C(Nc1ccc(OC(F)(F)Cl)cc1)c1cnc(N2CC[C@@H](O)C2)c(-c2ccn[nH]2)c1 | inactive
O=S(=O)(Nc1ccc(-c2cccnc2)c2cccnc12)c1cccc(C(F)(F)F)c1 | 14.1 µM (active)
CC(C)(C)S(=O)(=O)c1ccc2nccc(Nc3n[nH]c4ccc(F)cc34)c2c1 | inactive
CO[C@H]1/C=C/O[C@@]2(C)Oc3c(C)c(O)c4c(O)c(c5c(nc6cc(C)ccn65)c4c3C2=O)NC(=O)/C(C)=C\C=C\[C@H](C)[C@H](O)[C@@H](C)[C@@H](O)[C@@H](C)[C@H](OC(C)=O)[C@@H]1C | inactive
C[C@@H]1CC(=O)Nc2cccc(-c3ccc4c(c3)c(-c3cnn(C)c3)nn4C)c2N1 | inactive
O=C(NCC(=O)N1CCCC1)Nc1ccc2cnccc2c1 | inactive
COc1ccc(-n2cnc3cc(C(=O)N4CCCCC4)ccc32)cc1 | inactive
CN[C@@H](C)C(=O)N[C@H](C(=O)N1CCC[C@H]1C(=O)Nc1snnc1-c1ccccc1)C1CCCCC1 | inactive

Compound | Potency
COCCOC(=O)N1CCN(S(=O)(=O)c2cc(F)c(Oc3ccc(Cl)cc3)c(F)c2)C(C(=O)NO)C1 (centres undefined) | 31.6 µM (active)
CN(C)N(C)C(=O)[C@@]1(Cc2ccccc2)CCCN(C(=O)[C@@H](Cc2c[nH]c3ccccc23)NC(=O)C(C)(C)N)C1 | inactive
COc1cc(N2CCC(N3CCN(C)CC3)CC2)ccc1Nc1ncnc(Nc2ccccc2S(=O)(=O)C(C)C)n1 | inactive
Cc1ccc(-n2nc(C(C)(C)C)cc2NC(=O)NCc2cc(F)ccc2Oc2ccc3c(cnn3CCO)c2)cc1 | inactive
C[C@]12CCC3[C@@H](CC[C@H]4NC(=O)C=C[C@]34C)[C@@H]1CC[C@@H]2C(=O)Nc1cc(C(F)(F)F)ccc1C(F)(F)F (some centres undefined) | inactive
CC(C)[C@@H](CS(=O)(=O)C(C)C)N1C(=O)[C@@](C)(CC(=O)O)C[C@H](c2cccc(Cl)c2)[C@H]1c1ccc(Cl)cc1 | inactive
CCn1nc(C2CCN(C(=O)CCO)CC2)nc1-c1cnc(N)c(-c2nnc(C(C)(C)C)o2)n1 | inactive
Fc1ccc(-c2nc(-c3ccccc3F)[nH]c2-c2ccncc2)cc1 | inactive
Cn1cc(/C=C/C(=O)c2cccc(F)c2)cc1/C=C/C(=O)NO | inactive
CC(C)C[C@H](CO)Nc1nc(S[C@@H](C)c2ccccc2)nc2nc(N)sc12 | 31.6 µM (active)
CC1(C)OCCn2c1nc1c(N3CCOCC3)nc(-c3cnc(N)nc3)nc12 | inactive
C=CC(=O)Nc1cccc(Nc2nc(Nc3ccc(N4CCN(C(C)=O)CC4)cc3OC)ncc2C(F)(F)F)c1 | 31.6 µM (active)
COc1ccc(S(=O)(=O)N[C@@H](CNc2nc(C)nc(N3CCC(c4ccc5c(n4)NCCC5)CC3)c2C)C(=O)O)cc1 | inactive
CCCC(CCC)C(=O)Nc1ccn([C@@H]2O[C@H](CO)[C@@H](O)C2(F)F)c(=O)n1 | inactive
COc1ccc(-n2c(SCCCN3C(=O)c4cccc5cccc(c45)C3=O)nnc2-c2ccncc2)cc1 | inactive
CCN(CC)C(=O)Cc1csc(NS(=O)(=O)c2cccc(Cl)c2C)n1 | inactive
COc1ccc2c(c1)C(c1ccc(F)cc1)=C(CN1CCCC1)CO2 | inactive
Cc1noc2c1-c1ccccc1C(c1ccc(Cl)cc1)=N[C@H]2CC(N)=O | inactive
COc1ccc2nc3n[nH]c(C)c3c(NCCOCCO)c2c1 | inactive
